# Assay results: PubChem BioAssay AID2551 (National Center for Advancing Translational Sciences (NCATS), 2010)
# The campaign covered roughly 310,000 compounds. About 17,000 (5.5%) were called active. Where a call stands in place of a potency, no number is given. Roughly 11% stayed inconclusive and do not appear here. The call rests on the fitted dose curve; in most records, active means well fitted inhibition curve with a large enough effect; inconclusive means small, poorly fitted or top-dose-only effect, or effect the other way; inactive means no such curve, though single readings can be large or run the other way. Many of the other results were omitted from the sample, so actives are more common in it than they were.
# Molecular target: Nuclear receptor ROR-gamma (Mus musculus) (UniProt P51450)
# Assay: qHTS for inhibitors of ROR gamma transcriptional activity; further: nearly all actives have a fitted effect of over 60% in size
# Details: Drosophila S2 Gal4-RORgamma UAS-luciferase reporter, 20 h; series mostly up to 53.6 µM
# Method in brief: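 Compounds are pin-transferred onto Drosophila Schneider cells expressing a copper-inducible Gal4–ROR gamma transactivation domain fusion. After 1 hr, copper sulfate is added to 700 uM final; luciferase is read 20 hr later.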
# Potency means the concentration at half of the fitted maximal effect.
# Chain of Nuclear receptor ROR-gamma (Mus musculus) (P51450 whole entry, looked up): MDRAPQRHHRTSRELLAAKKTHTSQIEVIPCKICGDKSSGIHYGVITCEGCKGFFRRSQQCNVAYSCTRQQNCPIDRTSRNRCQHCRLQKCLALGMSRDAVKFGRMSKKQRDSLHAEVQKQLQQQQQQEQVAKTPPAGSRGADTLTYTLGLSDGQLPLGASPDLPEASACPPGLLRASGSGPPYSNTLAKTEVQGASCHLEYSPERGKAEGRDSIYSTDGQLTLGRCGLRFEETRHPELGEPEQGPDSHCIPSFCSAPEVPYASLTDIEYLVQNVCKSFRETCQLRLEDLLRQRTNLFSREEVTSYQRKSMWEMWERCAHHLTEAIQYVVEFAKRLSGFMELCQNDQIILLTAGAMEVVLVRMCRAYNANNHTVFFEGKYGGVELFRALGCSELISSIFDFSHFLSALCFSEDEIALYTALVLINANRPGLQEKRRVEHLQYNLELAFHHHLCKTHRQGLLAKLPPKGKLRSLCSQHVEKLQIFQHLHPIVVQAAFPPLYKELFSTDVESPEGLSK
Structure (SMILES),Potency,"activity change, negative = inhibition"
CCCCCCC(=O)N(O)C1CC(=O)N(c2ccccc2)C1=O (stereo not drawn),2.82 µM (active),–
CCOc1ccc(/C=N/NC(N)=S)cc1,5.01 µM (active),–
Cc1ccsc1C(=O)N[C@@H](C)c1nnc2ccccn12,inactive,–
O=C(Nc1nnc(-c2ccc(F)cc2)s1)c1c(F)cccc1Cl,inactive,–
CN(CCOc1ccc(CC2SC(=O)NC2=O)cc1)c1ccccn1 (stereo not drawn),inactive,–
O=C(Cn1nnc(-c2ccccc2)n1)N/N=C/c1ccc(-c2ccc(Cl)cc2)o1,7.08 µM (active),–
C=C1C(=CC=C2CCC[C@@]3(C)[C@@H]2CC[C@H]3[C@H](C)CCCC(C)C)C[C@@H](O)C[C@@H]1O,12.6 µM (active),–
CC(CC(=O)Nc1ccc(F)cc1F)S(=O)(=O)c1ccc2c(c1)NC(=O)CO2 (stereo not drawn),inactive,–
COc1ccc(Cc2nc(-c3ccccn3)no2)cc1OC,inactive,–
CCOC(=O)c1ccc(NC(=O)Cn2nnc(-c3ccc(C)cc3)n2)cc1,inactive,–
CC(c1ccccn1)N(CCN(C)C)C(=S)Nc1ccccc1F (stereo not drawn),inactive,–
Cc1ccc(OCC(=O)Nc2ccc(N3CCN(C(=O)c4ccco4)CC3)cc2)c(C)c1,inactive,–
Cc1ccccc1C(=O)Nc1ccccc1NC(=O)c1ccccc1C,inactive,–
CC(=O)OCC(=O)[C@@]1(O)CC[C@@H]2[C@H]3CCC4=CC(=O)C=C[C@]4(C)[C@]3(F)[C@@H](O)C[C@@]21C,–,-4.5% [at 2.98 µM] (inactive)
COc1ccc(C(=O)C[n+]2ccc(C)cc2)cc1,inactive,–
NS(=O)(=O)c1ccc(NC(=S)NC(=O)c2cccc(Br)c2)cc1,11.2 µM (active),–
COc1ccc(-n2ncc3c(SCC(=O)NNC(C)=O)ncnc32)cc1,inactive,–
Fc1ccc2nc(Nc3nc4c(s3)CCCC4)sc2c1,3.16 µM (active),–
Cc1ccc(OS(=O)Nc2cccc3nccnc23)cc1 (stereo not drawn),3.98 µM (active),–
COc1cccc(NC(=S)NCCCN2CCOCC2)c1,inactive,–
CCOC(=O)CSc1nnc(-c2ccncc2)o1,inactive,–
COCCCNc1nc2c(-c3cccc(C)c3)nnn2c2ccc(Cl)cc12,inactive,–
CCOc1ccc(NS(=O)(=O)c2ccc(C)c(C(N)=O)c2)cc1,inactive,–

Structure (SMILES),Potency,"activity change, negative = inhibition"
COc1ccc(N(CC(=O)Nc2cccc3ccccc23)S(C)(=O)=O)c(OC)c1,inactive,–
CCCOc1ccc(Cc2c(O)nc(N)[nH]c2=O)cc1C,inactive,–
COc1cccc(OCc2cc(C(=O)N3CCN(C(=O)c4ccco4)CC3)no2)c1,inactive,–
COc1ccc(/C=C/NC(=O)c2ccc(OC)cc2)cc1,–,-26.7% [at 10 µM] (inactive)
COc1cccc2cc(C(N)=O)/c(=N\NC(=O)c3ccccc3)oc12,7.08 µM (active),–
CCOc1cc(NC(=S)NCCCN(C)C)c(OCC)cc1NC(=O)C1CC1,inactive,–
CNC[C@H](CC1CCCCC1)NC[C@H](NCCC1CCCC1)[C@H](C)O,inactive,–
O=Cc1c(NCCCN2CCCC2=O)c2ccccc2[nH]c1=O,inactive,–
CCOC(=O)C(=O)Nc1nc(-c2ccccc2)c(CC)s1,inactive,–
O=C(Nc1nnc(-c2ccco2)o1)c1ccc(S(=O)(=O)N2CCOCC2)cc1,1.78 µM (active),–
CCOC(=O)CCCN1CC(O)=C(c2nc3ccccc3s2)C1=N,inactive,–
CC1(C)C2CCC1(CS(=O)(=O)NCCc1c[nH]c3ccccc13)C(=O)C2 (stereo not drawn),inactive,–
CCCNC(=O)c1cnc(-c2ccccc2)nc1-c1ccccc1,inactive,–
COc1ccc(C(=O)ON=C2c3ccccc3-c3ccccc32)cc1OC,inactive,–
CCOC(=O)c1c(NC(=S)Nc2ccccc2)sc2c1CCN(C)C2,inactive,–
CCN1CCN(c2sc(S(C)(=O)=O)nc2S(=O)(=O)c2ccc(Cl)cc2)CC1,inactive,–
Cc1ccccc1C(=O)Nc1ccc(N2CCCCCC2)cc1,inactive,–
Cc1cc(C(=O)NCCc2ccc(Cl)cc2)c(C)o1,inactive,–
CCCCn1c(-c2cccc(C)c2)nc2cc3[nH]c(=O)c(C(C)C)nc3cc21,inactive,–
c1ccc2cc3c(NCCN4CCOCC4)ccnc3cc2c1,11.2 µM (active),–
OC(CNCCc1ccc(Cl)cc1Cl)COc1ccccc1 (stereo not drawn),inactive,–
COc1ccc(N2C(=O)C3C(C2=O)C(C(=O)c2ccccc2)N2CCCC32)cc1 (stereo not drawn),11.2 µM (active),–
CC(C)(C)c1ccc(/C=C/C(=O)NCCCn2ccnc2)cc1,inactive,–

Structure (SMILES),Potency,"activity change, negative = inhibition"
CCOC(=O)C1CCN(C(=O)C2CCCN(S(=O)(=O)c3ccc(OC)c(Cl)c3)C2)CC1 (stereo not drawn),inactive,–
O=C(NCCc1c[nH]c2ccccc12)c1cccc(Br)c1,inactive,–
CCc1nnc(NS(=O)(=O)c2ccc(N=Cc3c(C)[nH]n(-c4ccc(C)cc4)c3=O)cc2)s1,inactive,–
Cc1cccc(C(=O)N2CCCC(Nc3ccc(C(C)C)cc3)C2)n1 (stereo not drawn),inactive,–
Clc1nc(NC2CCCC2)nc(N2CCOCC2)n1,inactive,–
Fc1ccc(/C=N/Nc2nc(-c3cccnc3)nc3ccccc23)cc1,inactive,–
O=c1c2c(nc3nc[nH]n13)CCC2,inactive,–
COc1ccc(-c2ccc(CNCCCN3CCOCC3)o2)cc1Cl,inactive,–
CCOc1ccc(NC(=O)c2ccc(NC(=O)C3CCCO3)cc2)cc1 (stereo not drawn),inactive,–
Cc1ccc(C)c(C(=O)N2CCC(n3nccc3NC(=O)C3CC3)CC2)c1,inactive,–
CN1c2ccccc2-c2nc3ccccc3n2C1c1ccco1 (stereo not drawn),14.1 µM (active),–
Cc1ccc(C)c(NC(=O)c2cc(-c3cc(C)cc(C)c3O)n[nH]2)c1,inactive,–
CC1CCN(C(=O)CCc2nnc3ccc(NCc4ccco4)nn23)CC1,inactive,–
O=C(NCc1nnc(SCC(=O)N2CCCCCC2)o1)c1ccc(F)cc1,inactive,–
O=C(NCCNc1ccc([N+](=O)[O-])cc1Cl)c1ccccc1F,–,-13.1% [at 1.91 µM] (inactive)
CCNC(=S)Nc1ccc(OC(F)(F)F)cc1,8.91 µM (active),–
O=C(Oc1ccc(-c2nc(-c3ccccn3)no2)cc1)c1ccccc1,inactive,–
CCc1ccc(NC2Nc3cc(C)nn3S2)cc1 (stereo not drawn),1.58 µM (active),–
C=CCOc1cccc(C2NC(=O)c3ccccc3O2)c1 (stereo not drawn),inactive,–
COc1ccc2nc(Nc3nc4cc5c(cc4s3)OCCO5)sc2c1,12.6 µM (active),–
COc1ccc(C(=O)O)cc1S(=O)(=O)NCc1cccnc1,inactive,–
CC(=O)N1CCCc2cc(S(=O)(=O)N3CCCC(C(=O)NCc4ccc(Cl)cc4)C3)ccc21 (stereo not drawn),inactive,–
